This excerpt belongs to a sample that is enriched for hits.
BL2 CD40 inh: CD40 pathway inhibition in BL2 cells; BL2 NF-kB luciferase reporter, CD40L-induced, 4 h; inhibition, % at 10 µM; hit rate 0.94% among 83,000; AID 1053188;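 active = mean inhibition of at least 50% with a set share of replicates also reaching that level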
A number is an active result; – = inactive; [ ] = another dose, or the depositor's remark.

SMILES | BL2 CD40 inh
CC1=CC(C)(C)N=C(Nc2nc(C)c3cc(C)cc(C)c3n2)N1 | 48
N#C[C@H]1[C@H](c2ccccc2-c2ccc(F)cc2)[C@H](CO)N1C(=O)NC1CCCCC1 | –
CCC(=O)N1CCCCN2[C@H](CO)[C@H](c3ccc(C#Cc4ccccc4)cc3)[C@@H]2C1 | –
C[C@@H]1CN([C@H](C)CO)C(=O)c2cc(NS(=O)(=O)c3ccc(Cl)cc3)ccc2O[C@@H](C)CCCCO[C@H]1CN(C)Cc1ccc(Cl)c(Cl)c1 | –
CCC(=O)O[C@]1(C(=O)CCl)[C@@H](C)C[C@H]2[C@@H]3CCC4=CC(=O)C=C[C@]4(C)[C@@]3(F)[C@@H](O)C[C@@]21C | 45
COC(=O)N(C)C[C@@H]1OCc2ccccc2-c2ccccc2C(=O)N([C@@H](C)CO)C[C@@H]1C | –
N#C[C@@H]1[C@H](c2ccc(C#CC3CCCC3)cc2)[C@H](CO)N1C(=O)Nc1ccc(F)cc1 | –
CC(C)NC(=O)Nc1cccc2c1O[C@@H](CN(C)C)[C@@H](C)CN(C)C2=O | –
COC(=O)c1ccc(CSc2cc(C)c3cc(C)cc(C)c3n2)o1 | 54.9
O=C(c1ccccn1)N1CC[C@@H]2[C@@H](CO)Nc3ccc(-c4ccc(F)cc4)cc3[C@@H]21 | –
CCN(CC)CCn1c2ccccc2c(=O)c2c(O)ccc(O)c21 | –
COc1ccccc1C#Cc1ccc([C@H]2[C@@H](C#N)N(C(=O)C3CCCC3)[C@H]2CO)cc1 | –
C[C@H](CO)N1C[C@H](C)[C@H](CN(C)C(=O)c2cnccn2)Oc2cc(C#CCC3CCCC3)ccc2S1(=O)=O | –
COc1ccc2c3c(n(C)c2c1)[C@@H](CO)N(C(=O)Nc1ccc(F)cc1)CC31CN(Cc2ccccc2F)C1 | 58[25 µM]
O=C(COCc1cc(-c2ccc3c(c2)OCO3)on1)N1CCCCC1 | –
COc1ccc2c3c([nH]c2c1)[C@@H](CO)N(C(=O)Nc1ccc(F)cc1)CC31CCN(C(=O)Cc2ccncc2)CC1 | –
COc1ccc([C@@H]2CC=CC[C@@H](C)Oc3ccccc3C(=O)N(C)[C@@H](C(C)C)C(=O)N2)c(OC)c1 (mixture of isomers) | –
COc1ccc(CC2C(=O)NC(C)C(=O)N(C)C3Cc4ccc(cc4)Oc4cc(ccc4O)CC(C(=O)NC(C)C(=O)NC(C)C(=O)N2C)N(C)C3=O)cc1 (centres undefined) | 67.1
C[C@H]1C[C@H]2[C@@H]3CCC4=CC(=O)C=C[C@]4(C)[C@@]3(Cl)[C@@H](O)C[C@]2(C)[C@@]1(O)C(=O)CO | –
CCOc1ccc(/C=C/C(=O)N(CC)CC(=O)Nc2c(F)cccc2F)cc1OC | –
Cc1noc(C)c1S(=O)(=O)Nc1ccc2c(c1)CC(=O)N([C@@H](C)CO)C[C@@H](C)[C@@H](CN(C)Cc1ccc(Cl)c(Cl)c1)O2 | –
CN(C)CC1CCC/C(=C\c2ccc(OC(=O)/C=C/c3ccccc3)cc2)C1=O (centres undefined) | –
CCNC(=O)[C@H]1[C@H](CO)[C@H]2Cn3c(ccc(/C=C/c4ccccc4)c3=O)[C@@H]1N2C(=O)C1CCCC1 | –
C[C@H](CO)N1C[C@H](C)[C@H](CN(C)CC2CCCCC2)OCCCC[C@H](C)Oc2ccc(NC(=O)Nc3ccc(C(F)(F)F)cc3)cc2C1=O | 76[25 µM]
C[C@@H]1CN([C@H](C)CO)C(=O)c2cc(NC(=O)Nc3ccc(C(F)(F)F)cc3)ccc2O[C@@H](C)CCCCO[C@@H]1CN(C)CC1CCCCC1 | –
SMILES | BL2 CD40 inh
CN(C)C(=O)c1cccc(-c2ccc3c(c2)[C@@H]2[C@@H](CCN2C(=O)C2CCCCC2)[C@H](CO)N3)c1 | –
COCC(=O)N1C[C@@H]2[C@H](c3ccccc31)[C@@H](CO)N2C(=O)C1CCCCC1 | –
O=C(c1cccnc1)N1C[C@@H]2[C@H](c3ccccc31)[C@H](CO)N2C(=O)C1CCCC1 | –
COc1ccc(CN(C)C[C@@H]2OCCCC[C@@H](C)Oc3ccc(NC(=O)C4CCCCC4)cc3C(=O)N([C@@H](C)CO)C[C@@H]2C)cc1 | –
COc1ccc(C[C@H]2CCc3cnnn3COCCNC2=O)cc1 | –
C[C@@H]1CN([C@@H](C)CO)C(=O)c2cc(NS(=O)(=O)c3cccs3)ccc2O[C@@H]1CN(C)Cc1ccc(C(=O)O)cc1 | –
CC(=O)N1[C@@H]2CN(CC(F)(F)F)C[C@H]1C2c1ccccc1 (some centres undefined) | –
Cc1cc(NC(=O)c2cc(-c3ccccc3)on2)no1 | –
COc1ccc(S(=O)(=O)N2CCCCN3[C@H](CO)[C@H](c4ccc(C#CC(C)C)cc4)[C@H]3C2)cc1 | –
Fc1ccccc1CNCCC(Cc1ccccc1)c1ccc2c(c1)OCO2 (centres undefined) | 33
CCCNC(=O)C[C@H]1CC[C@@H]2[C@@H](COc3ccc(NC(=O)NCCC)cc3C(=O)N2C)O1 | –
CC(C)C#Cc1ccc([C@H]2[C@@H](C#N)N(C(=O)c3cccc(F)c3)[C@@H]2CO)cc1 | –
C[C@@H]1CN([C@@H](C)CO)C(=O)Cc2cc(NC(=O)Cc3cn(C)c4ccccc34)ccc2O[C@@H]1CN(C)C(=O)Nc1ccccc1 | –
CO[C@@H]1CC[C@@H]2CCN(C)C(=O)CCCN(C)C(=O)c3cc(C#N)ccc3OC[C@@H]1O2 | –
Cc1ccccc1-c1ccc([C@@H]2[C@H](CO)N3C(=O)CN(C(=O)c4ccncc4)C[C@@H]23)cc1 | –
COCC(=O)N1[C@H](C#N)[C@H](c2ccccc2-c2cccc(F)c2)[C@H]1CO | –
C/C=C/c1ccc2c(c1)O[C@@H](CN(C)C(=O)Nc1cccc(F)c1)[C@H](C)CN([C@@H](C)CO)S2(=O)=O | –
COc1cccc(-c2ccc3c(c2)[C@H]2[C@H](CCN2C(=O)NC2CCCCC2)[C@H](CO)N3C)c1 | –
Cn1cccc1C(=O)OCC(=O)Nc1ccc2c(c1)OCCO2 | 55
COc1ccccc1OCC(=O)N1CCN(c2ccccc2OC)CC1 | –
c1ccc(Cn2nnc3c(N4CCCC4)ncnc32)cc1 | –
COc1ccc(S(=O)(=O)N2C[C@H](O)COC[C@@H]3O[C@H](CC(=O)N[C@@H]4CCN(Cc5ccccc5)C4)CC[C@H]32)cc1 | –
CC(C)OCCCNC(=O)CNC(=O)c1ccc(Cl)c(Cl)c1 | 27
Cc1ccc(OCCCCn2cnc3ccccc32)cc1 | –
CCS(=O)(=O)Nc1ccc2c(c1)C(=O)N(C)C[C@H](OC)[C@H](C)CN(C(=O)c1ccc3c(c1)OCO3)[C@@H](C)CO2 | –
SMILES | BL2 CD40 inh
CC(C)C(Cl)=NOC(=O)Nc1ccc(S(N)(=O)=O)cc1 | 112
O=C(Cn1cnc2ccccc2c1=O)c1ccc2c(c1)OCCO2 | –
O=C(c1ccccn1)N1C[C@@H]2[C@H](c3ccccc31)[C@@H](CO)N2C(=O)Cc1ccccc1 | –
O=C(c1cc(-c2cccs2)on1)N1CCc2ccccc2C1 | –
COc1ccc2c3c(n(C)c2c1)[C@H](CO)N(C)CC31CCN(S(=O)(=O)c2cccc(F)c2)CC1 | –
O=C(NCc1ccccc1F)[C@H]1[C@H](CO)[C@H]2Cn3c(cccc3=O)[C@H]2N1CC1CCCC1 | –
CCOC(=O)c1c(-c2ccc(C)o2)csc1NC(=O)COC(=O)c1cccs1 | 80
CC(C)NC(=O)N(C)C[C@H]1Oc2ncccc2C(=O)N(C)C[C@@H]1C | –
CCOC(=O)c1cc2c(ccn2C)n1CC(=O)N(C)C | –
CCC(=O)N1[C@H](CO)[C@H](c2ccc(C#CC3CCCC3)cc2)[C@@H]1CNC(C)C | –
C[C@@H]1CCCCO[C@@H](CN(C)S(=O)(=O)c2ccccc2)[C@@H](C)CN([C@@H](C)CO)C(=O)c2cc(NS(=O)(=O)c3ccc(Cl)cc3)ccc2O1 | –
CCC(=O)N1[C@@H](CO)[C@@H](c2ccc(-c3ccccc3)cc2)[C@@H]1CNC(=O)COC | –
C(=C\c1ccc2ccccc2n1)/c1ccccc1 | –
COc1cc(C=NOC(=O)Nc2ccccc2)cc(OC)c1OC | –
COc1ccc(S(=O)(=O)Nc2ccc3c(c2)C(=O)N([C@@H](C)CO)C[C@H](C)[C@H](CN(C)Cc2ccc(C(F)(F)F)cc2)OCCCC[C@H](C)O3)cc1 | 59[25 µM]
CCC(=O)N1[C@H](CN(C)C(=O)CN2CCOCC2)[C@@H](c2ccccc2)[C@@H]1CO | –
C[C@H]1CN([C@@H](C)CO)C(=O)c2ccccc2-c2ccccc2CO[C@@H]1CN(C)C(=O)Nc1cccc(Cl)c1Cl | –
O=C(Nc1nnc(C2CC2)s1)C1CC(=O)N(c2ccc3c(c2)OCCO3)C1 (centres undefined) | 51.2
CC(C)C#Cc1ccc([C@H]2[C@H]3CN(S(=O)(=O)c4ccccc4)CC(=O)N3[C@H]2CO)cc1 | –
O=C(C1COc2ccccc2O1)N1CCN(c2nc3ccc([N+](=O)[O-])cc3s2)CC1 (centres undefined) | –

Assay outcomes from PubChem BioAssay.
